The values below come from ChEMBL document CHEMBL1961873, “Compounds: GSK PKIS; Assays: Nanosyn kinase panel” (2012).

Experiment [1] addresses Serine/threonine-protein kinase pim-2 (Homo sapiens) (UniProt Q9P1W9). Particulars: at 1 µM.
Experiment [2] has as its target Serine/threonine-protein kinase pim-3 (Homo sapiens) (UniProt Q86V86). Particulars: at 0.1 µM.
Experiment [3] has the same target. Particulars: at 1 µM.
For experiment [4], the target named is T1, MAP kinase-activated protein kinase 5 (Homo sapiens) (UniProt Q8IW41).
T1 sequence (whole entry): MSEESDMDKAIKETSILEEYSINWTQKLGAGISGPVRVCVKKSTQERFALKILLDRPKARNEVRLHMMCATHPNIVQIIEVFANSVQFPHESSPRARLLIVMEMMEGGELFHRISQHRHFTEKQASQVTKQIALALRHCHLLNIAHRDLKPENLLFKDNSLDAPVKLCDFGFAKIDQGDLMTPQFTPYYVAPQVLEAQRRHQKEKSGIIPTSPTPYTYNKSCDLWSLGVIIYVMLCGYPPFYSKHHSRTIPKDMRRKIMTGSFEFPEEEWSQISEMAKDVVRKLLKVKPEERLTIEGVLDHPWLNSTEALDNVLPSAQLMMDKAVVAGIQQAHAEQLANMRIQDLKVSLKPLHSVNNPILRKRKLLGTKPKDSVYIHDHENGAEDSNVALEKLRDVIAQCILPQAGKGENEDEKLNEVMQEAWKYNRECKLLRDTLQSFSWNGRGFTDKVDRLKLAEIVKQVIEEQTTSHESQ
Particulars: at 0.1 µM.

Experiment [5] addresses T1, MAP kinase-activated protein kinase 5 (Homo sapiens). Particulars: at 1 µM.
Experiment [6] deals with Serine/threonine-protein kinase SIK1 (Homo sapiens) (UniProt P57059). Particulars: at 0.1 µM.
Chain of Serine/threonine-protein kinase SIK1 (Homo sapiens) (P57059 whole entry): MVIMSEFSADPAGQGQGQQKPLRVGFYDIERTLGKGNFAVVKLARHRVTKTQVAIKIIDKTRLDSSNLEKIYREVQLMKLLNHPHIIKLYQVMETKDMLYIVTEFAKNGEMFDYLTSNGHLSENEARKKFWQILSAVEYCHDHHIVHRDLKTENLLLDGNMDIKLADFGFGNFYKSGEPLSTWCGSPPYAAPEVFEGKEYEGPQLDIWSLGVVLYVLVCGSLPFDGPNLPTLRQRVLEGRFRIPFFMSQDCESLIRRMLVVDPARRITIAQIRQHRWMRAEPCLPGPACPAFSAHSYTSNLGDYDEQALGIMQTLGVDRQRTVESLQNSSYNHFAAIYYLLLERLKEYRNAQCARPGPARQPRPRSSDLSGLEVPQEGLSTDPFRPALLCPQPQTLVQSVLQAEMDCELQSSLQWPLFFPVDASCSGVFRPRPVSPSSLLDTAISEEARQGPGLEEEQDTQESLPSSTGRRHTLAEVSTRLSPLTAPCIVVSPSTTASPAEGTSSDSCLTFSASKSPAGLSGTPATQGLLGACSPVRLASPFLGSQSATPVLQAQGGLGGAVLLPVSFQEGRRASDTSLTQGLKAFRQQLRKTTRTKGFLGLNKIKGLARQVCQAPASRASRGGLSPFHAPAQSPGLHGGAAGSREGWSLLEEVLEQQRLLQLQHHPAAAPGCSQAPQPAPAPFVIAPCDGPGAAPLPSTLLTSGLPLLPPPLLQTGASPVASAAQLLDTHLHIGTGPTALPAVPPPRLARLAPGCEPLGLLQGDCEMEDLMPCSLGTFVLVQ
The target is the same in experiment [7]. Particulars: at 1 µM.
Experiment [8] deals with Serine/threonine-protein kinase SIK2 (Homo sapiens) (UniProt Q9H0K1). Particulars: at 0.1 µM.
Chain of Serine/threonine-protein kinase SIK2 (Homo sapiens) (Q9H0K1 whole entry, looked up): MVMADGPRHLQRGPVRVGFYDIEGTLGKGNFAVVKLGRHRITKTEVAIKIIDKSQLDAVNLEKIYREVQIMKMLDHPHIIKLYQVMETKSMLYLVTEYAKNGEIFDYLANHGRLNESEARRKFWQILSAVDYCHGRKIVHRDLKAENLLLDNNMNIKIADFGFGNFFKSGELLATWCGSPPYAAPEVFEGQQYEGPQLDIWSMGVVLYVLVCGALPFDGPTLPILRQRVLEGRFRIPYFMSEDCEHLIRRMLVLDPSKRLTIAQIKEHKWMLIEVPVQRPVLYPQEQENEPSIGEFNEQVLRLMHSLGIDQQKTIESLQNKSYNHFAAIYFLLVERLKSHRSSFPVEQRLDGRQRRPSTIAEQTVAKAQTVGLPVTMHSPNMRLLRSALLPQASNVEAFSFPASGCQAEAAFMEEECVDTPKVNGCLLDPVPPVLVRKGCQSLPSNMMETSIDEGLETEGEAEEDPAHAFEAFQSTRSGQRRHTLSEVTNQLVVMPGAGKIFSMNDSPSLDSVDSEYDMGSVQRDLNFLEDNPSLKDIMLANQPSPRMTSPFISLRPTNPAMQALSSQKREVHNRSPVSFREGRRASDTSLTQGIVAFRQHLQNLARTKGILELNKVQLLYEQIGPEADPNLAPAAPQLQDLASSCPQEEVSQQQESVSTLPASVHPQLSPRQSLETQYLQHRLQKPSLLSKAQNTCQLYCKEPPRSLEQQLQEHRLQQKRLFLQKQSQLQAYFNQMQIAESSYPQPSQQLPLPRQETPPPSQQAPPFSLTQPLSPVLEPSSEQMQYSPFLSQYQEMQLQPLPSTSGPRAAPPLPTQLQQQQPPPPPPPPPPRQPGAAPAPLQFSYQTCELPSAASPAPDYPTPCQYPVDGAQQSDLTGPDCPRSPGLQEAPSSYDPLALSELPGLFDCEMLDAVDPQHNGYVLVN
Experiment [9] has the same target. Particulars: at 1 µM.
The target in experiment [10] is T2, Serine/threonine-protein kinase TBK1 (Homo sapiens) (UniProt Q9UHD2).
T2 sequence (whole entry): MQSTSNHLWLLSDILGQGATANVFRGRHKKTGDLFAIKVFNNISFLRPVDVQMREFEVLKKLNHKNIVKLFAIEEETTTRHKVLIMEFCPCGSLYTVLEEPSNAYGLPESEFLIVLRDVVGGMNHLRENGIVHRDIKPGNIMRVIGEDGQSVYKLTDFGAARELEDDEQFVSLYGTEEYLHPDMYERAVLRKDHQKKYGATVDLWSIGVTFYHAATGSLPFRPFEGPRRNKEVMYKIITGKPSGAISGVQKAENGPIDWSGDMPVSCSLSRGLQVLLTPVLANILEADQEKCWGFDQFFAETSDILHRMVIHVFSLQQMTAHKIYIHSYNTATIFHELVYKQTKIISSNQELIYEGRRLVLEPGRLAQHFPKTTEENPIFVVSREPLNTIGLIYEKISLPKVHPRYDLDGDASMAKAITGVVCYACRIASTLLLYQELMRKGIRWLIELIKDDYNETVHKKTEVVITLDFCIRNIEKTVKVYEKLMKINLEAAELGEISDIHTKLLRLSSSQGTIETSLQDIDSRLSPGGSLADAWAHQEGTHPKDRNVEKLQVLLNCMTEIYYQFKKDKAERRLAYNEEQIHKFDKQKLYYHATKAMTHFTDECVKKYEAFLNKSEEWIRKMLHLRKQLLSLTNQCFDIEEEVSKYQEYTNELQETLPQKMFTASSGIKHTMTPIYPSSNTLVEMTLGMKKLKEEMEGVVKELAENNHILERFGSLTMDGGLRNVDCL
Particulars: at 0.1 µM.

The target of experiment [11] is T2, Serine/threonine-protein kinase TBK1 (Homo sapiens). Particulars: at 1 µM.
Experiment [12] concerns the target T3, Testis-specific serine/threonine-protein kinase 1 (Homo sapiens) (UniProt Q9BXA7).
T3 sequence (whole entry): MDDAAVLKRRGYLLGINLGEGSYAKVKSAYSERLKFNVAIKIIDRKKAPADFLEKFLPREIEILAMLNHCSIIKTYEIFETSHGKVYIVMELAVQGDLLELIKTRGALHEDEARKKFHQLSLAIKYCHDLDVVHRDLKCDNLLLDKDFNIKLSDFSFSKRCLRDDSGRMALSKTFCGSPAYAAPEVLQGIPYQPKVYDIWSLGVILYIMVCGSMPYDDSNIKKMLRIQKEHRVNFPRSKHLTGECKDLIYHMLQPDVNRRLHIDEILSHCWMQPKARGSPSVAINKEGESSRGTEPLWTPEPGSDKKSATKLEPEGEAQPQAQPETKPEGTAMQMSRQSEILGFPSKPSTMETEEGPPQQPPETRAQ
Particulars: at 0.1 µM.

The target in experiment [13] is T3, Testis-specific serine/threonine-protein kinase 1 (Homo sapiens). Particulars: at 1 µM.
The target in experiment [14] is T4, Testis-specific serine/threonine-protein kinase 2 (Homo sapiens) (UniProt Q96PF2).
T4 sequence (whole entry): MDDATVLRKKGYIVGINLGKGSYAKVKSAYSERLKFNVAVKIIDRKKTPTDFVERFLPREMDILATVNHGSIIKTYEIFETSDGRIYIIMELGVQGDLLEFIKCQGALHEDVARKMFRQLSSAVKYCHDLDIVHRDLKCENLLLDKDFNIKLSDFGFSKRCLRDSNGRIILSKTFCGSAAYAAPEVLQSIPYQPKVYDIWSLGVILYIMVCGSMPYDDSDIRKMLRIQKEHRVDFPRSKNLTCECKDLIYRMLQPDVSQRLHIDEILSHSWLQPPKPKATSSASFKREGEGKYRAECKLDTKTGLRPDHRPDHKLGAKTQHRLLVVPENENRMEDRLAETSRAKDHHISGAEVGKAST
Particulars: at 0.1 µM.

For experiment [15], the target named is T4, Testis-specific serine/threonine-protein kinase 2 (Homo sapiens). Particulars: at 1 µM.
For experiment [16], the target named is Casein kinase I isoform alpha (Homo sapiens) (UniProt P48729). Particulars: at 0.1 µM.
Chain of Casein kinase I isoform alpha (Homo sapiens) (P48729 2-337 limits assumed): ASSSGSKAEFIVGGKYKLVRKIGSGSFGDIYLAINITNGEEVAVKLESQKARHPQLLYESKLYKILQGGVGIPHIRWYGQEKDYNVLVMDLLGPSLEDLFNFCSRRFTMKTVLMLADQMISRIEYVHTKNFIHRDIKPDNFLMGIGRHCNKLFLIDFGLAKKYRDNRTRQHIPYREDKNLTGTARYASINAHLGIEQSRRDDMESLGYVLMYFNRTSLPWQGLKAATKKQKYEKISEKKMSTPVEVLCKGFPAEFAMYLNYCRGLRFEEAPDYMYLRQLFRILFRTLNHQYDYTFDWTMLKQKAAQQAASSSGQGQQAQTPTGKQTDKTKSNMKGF
Experiment [17] shares this target. Particulars: at 1 µM.
The target in experiment [18] is Casein kinase I isoform gamma-1 (Homo sapiens) (UniProt Q9HCP0). Particulars: at 0.1 µM.
Chain of Casein kinase I isoform gamma-1 (Homo sapiens) (Q9HCP0 whole entry, looked up, canonical isoform): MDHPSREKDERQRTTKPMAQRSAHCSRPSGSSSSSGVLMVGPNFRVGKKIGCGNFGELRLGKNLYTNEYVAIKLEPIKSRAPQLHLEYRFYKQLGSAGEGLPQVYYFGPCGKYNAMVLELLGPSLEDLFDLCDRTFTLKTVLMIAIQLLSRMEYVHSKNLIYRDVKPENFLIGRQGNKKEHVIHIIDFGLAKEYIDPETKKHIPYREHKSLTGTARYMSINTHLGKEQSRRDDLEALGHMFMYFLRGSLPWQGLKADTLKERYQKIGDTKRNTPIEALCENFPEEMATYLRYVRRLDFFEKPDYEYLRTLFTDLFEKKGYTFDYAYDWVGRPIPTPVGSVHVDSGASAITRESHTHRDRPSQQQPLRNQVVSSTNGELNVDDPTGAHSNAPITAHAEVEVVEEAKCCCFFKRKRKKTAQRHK
Experiment [19] has the same target. Particulars: at 1 µM.
The target of experiment [20] is Casein kinase I isoform gamma-2 (Homo sapiens) (UniProt P78368). Particulars: at 0.1 µM.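 Note: values are mean inhibition figures reported as part of the GSK PKIS dataset.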
Chain of Casein kinase I isoform gamma-2 (Homo sapiens) (P78368 whole entry, looked up, canonical isoform): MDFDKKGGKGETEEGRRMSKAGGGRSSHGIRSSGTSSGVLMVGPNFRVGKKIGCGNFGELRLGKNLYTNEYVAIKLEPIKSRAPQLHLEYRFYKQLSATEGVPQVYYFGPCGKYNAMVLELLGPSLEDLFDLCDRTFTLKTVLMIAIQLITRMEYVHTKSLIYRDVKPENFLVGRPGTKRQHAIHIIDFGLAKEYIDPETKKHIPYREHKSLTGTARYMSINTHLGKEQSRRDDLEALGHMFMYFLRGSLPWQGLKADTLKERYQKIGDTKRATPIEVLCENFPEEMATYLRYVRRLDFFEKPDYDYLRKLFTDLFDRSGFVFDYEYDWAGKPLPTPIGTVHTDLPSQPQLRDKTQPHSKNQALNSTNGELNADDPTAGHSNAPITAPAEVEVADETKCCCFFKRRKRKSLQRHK

Chain of Serine/threonine-protein kinase pim-2 (Homo sapiens) (Q9P1W9 whole entry, looked up): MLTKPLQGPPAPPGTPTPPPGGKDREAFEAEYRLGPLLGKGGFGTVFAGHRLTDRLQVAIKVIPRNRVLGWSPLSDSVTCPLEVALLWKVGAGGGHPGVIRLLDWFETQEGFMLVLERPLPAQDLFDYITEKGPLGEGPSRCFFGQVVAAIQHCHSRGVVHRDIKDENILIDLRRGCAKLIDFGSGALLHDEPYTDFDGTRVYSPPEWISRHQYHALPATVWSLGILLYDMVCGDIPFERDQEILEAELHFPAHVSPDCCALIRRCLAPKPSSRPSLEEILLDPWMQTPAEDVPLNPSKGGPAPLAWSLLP

Take `CN1CCN(C(=O)c2ccc(NC(=O)Nc3ccc(N(C)c4ccnc(Nc5ccc(CS(C)(=O)=O)cc5)n4)cc3)cc2)CC1`: the inhibition in experiment [1] was -0.35%; in [2] it was 0.13%; in [3], 2.14%; in [4], 1.17%; in [5], 1.29%; in [6] it was 3.16%. Also, the inhibition in [7] was 17.6%; in experiment [8], -0.55%; in [9] it was 17.4%; in [10], 2.62%; in [11], 12.6%; in experiment [12], 0.02%. The inhibition stood at 1.8% in [13]; 0.71% in [14]; 0.35% in experiment [15]; 0.51% in [16]; 2.95% in experiment [17]; 1.88% in [18]. For the same compound, the inhibition in [19] worked out at 2.79%; in experiment [20], 1.94%.

Consider `COC(=O)c1ccc2c(c1)C(=Cc1cc(Br)c(O)c(Br)c1)C(=O)N2`, for which the inhibition in experiment [1] is 53.2%; in experiment [2], 18.4%; in [3], 64.3%; in [4], 0.85%; in [5], 2.43%; in experiment [6] it was 8.54%. For the same compound, the inhibition in experiment [7] came to 14.4%; in experiment [8], 3.66%; in experiment [9], 9.93%; in experiment [10], 1.23%; in experiment [11], 6.58%; in [12], 3.53%. The inhibition in experiment [13] is 5.53%; in [14], -0.06%; in experiment [15], 1.17%; in experiment [16] it was 1.76%; in [17], 6.74%; in [18] it was 3.99%. The inhibition in [19] worked out at 6.68%; in experiment [20], 4.6%.

`FC(F)(F)c1ccc(-c2nn3ncccc3c2-c2ccnc(Nc3ccc4c(c3)OCCO4)n2)cc1`: the inhibition in experiment [1] was 5.12%; in experiment [2] it was 6.66%; in experiment [3] it was 10.2%; in [4] it was 2.37%; in experiment [5], 5.39%; in experiment [6], -4.38%. The inhibition in experiment [7] was 0.84%; in [8] it was -0.15%; in experiment [9] it was 0.08%; in experiment [10], 5.62%; in experiment [11], 4.67%; in experiment [12], 1.27%. For the same compound, the inhibition in experiment [13] was 4.75%; in [14], 2.11%; in experiment [15] it was 5.84%; in experiment [16], 9.84%; in [17], 4.54%; in experiment [18] it was -0.1%. Also, the results for the inhibition in experiment [19] and in experiment [20] were 0.59% and 0.52%, respectively.

Take `Cc1cc(-c2ccccn2)cc(C)c1/C=C/c1cncc(-c2nn[nH]n2)c1`: the inhibition in [1] was -0.15%; in [2], 1.13%; in [3] it was 3.53%; in experiment [4], 1.22%; in [5], 1.42%; in [6], 18.9%. In addition, the inhibition in experiment [7] was 74.7%; in experiment [8], 5.34%; in experiment [9], 21.5%; in experiment [10], 3.59%; in experiment [11] it was 2.21%; in experiment [12] it was 4.23%. For the same compound, the inhibition was 4.46% in experiment [13]; 1.85% in experiment [14]; 2.37% in experiment [15]; 3.47% in [16]; 7.87% in [17]; 6.09% in experiment [18]. Further, the inhibition in [19] was found to be 4.39%; in experiment [20], 2.75%.

On to `CN(C)c1cc2c(Nc3ccc4c(cnn4Cc4ccccc4)c3)ncnc2cn1`, for which the inhibition was 0.31% in experiment [1]; -0.8% in [2]; 0.43% in experiment [3]; 0.61% in experiment [4]; 0.28% in [5]; 3.9% in experiment [6]. Moreover, the inhibition came out at 4.59% in experiment [7]; 2.41% in [8]; 4.92% in experiment [9]; 1.07% in experiment [10]; 3.14% in experiment [11]; 3.54% in experiment [12]. The inhibition in experiment [13] is -2.44%; in [14] it was 1.31%; in [15], -1.33%; in experiment [16], 0.64%; in experiment [17], 4.63%; in experiment [18] it was 2.47%. For the same compound, the inhibition amounted to 3.24% in experiment [19] and 2.05% in experiment [20].

Turning to `COc1ccc(-c2nn3ncccc3c2-c2ccnc(Nc3cccc(C(F)(F)F)c3)n2)cc1`, the inhibition was 0.24% in experiment [1]; -0.01% in experiment [2]; 0.75% in experiment [3]; 1.02% in experiment [4]; 1.07% in [5]; 7.99% in [6]. The inhibition turned out to be 2.26% in experiment [7]; 4.76% in experiment [8]; 8.4% in experiment [9]; 0.76% in [10]; 1.7% in [11]; 0.61% in experiment [12]. For the same compound, the inhibition was 1.94% in experiment [13]; 1.17% in experiment [14]; 0.38% in experiment [15]; 0.44% in experiment [16]; 2.43% in [17]; 2.67% in experiment [18]. For the same compound, the inhibition in experiment [19] is 2.71%; in experiment [20] it was 2.72%.

Consider `COc1cc(/C=N/Nc2ncnc3c2cnn3C(C)C)ccc1O`, for which the inhibition in experiment [1] was found to be 4.35%; in experiment [2], 1.2%; in experiment [3], 7.74%; in [4] it was 0.1%; in [5], 0.02%; in experiment [6] it was 2.84%. The inhibition in experiment [7] came out at 14.5%; in experiment [8], 2.78%; in experiment [9], 23.1%; in [10], 2.37%; in [11], 6.12%; in experiment [12] it was 1.68%. For the same compound, the inhibition is 1.76% in experiment [13]; 0.77% in [14]; 1.4% in experiment [15]; -0.04% in [16]; 0.99% in [17]; 1.74% in experiment [18]. Also, the inhibition is 3.2% in experiment [19] and 1.49% in [20].

Broadly, the inhibition is the change of the read-out against control, counted positive when it falls.
